# Measurements: PubChem BioAssay (EPA / NIEHS)
# Values joined by “and” are separate entries in the source; they are usually repeats but may differ in a detail not shown here. Equal entries are not always repeated. Results filed as inconclusive are left out. The source holds several records for some structures; these can differ, active in one and inactive in another. Active and inactive are the calls of the source. Rule for the calls, unless noted: active = hit-call score of the fitted dose curve at least 0.9, where 1 is the maximum; inactive = score below 0.9.
# Experiments:
# [1] = ATG_NF_kB_CIS: Attagene CIS-FACTORIAL HepG2 Assay for human Nuclear Factor Kappa B (NF-kB) (AID 2282991); details: HepG2 Attagene cis-factorial NF-kB reporter mRNA; actives raise or lower the signal
# Procedure, shortened: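 Endpoint from a 52-component multiplexed HepG2 reporter panel: cis-regulated transcription units transiently transfected, 24 h dosing, reporter mRNA quantified by RT-PCR and capillary electrophoresis, scored as increase or decrease against DMSO.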
# [2] = ATG_NRF2_ARE_CIS: Attagene CIS-FACTORIAL HepG2 Assay for human Nuclear Factor Erythroid 2 Related Factor 2 (NFR2) response to Antioxidant Response Elements (ARE) (AID 2282992); details: HepG2 Attagene ARE/NRF2 reporter, transcription factor activity; actives raise or lower the signal;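 for AC50: reporter mRNA level measured by RT-PCR and capillary electrophoresis fluorescence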
# Procedure, shortened: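 Readout: reporter mRNA quantified by RT-PCR plus FAM-labelled primer extension, HpaI digestion and capillary electrophoresis, 24 h after dosing transfected HepG2 cells. Gain or loss of signal is fitted bidirectionally against DMSO baseline.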
# [3] = ATG_Oct_MLP_CIS: Attagene CIS-FACTORIAL HepG2 Assay for human Octamer-Binding Transcription Factor (Oct) (AID 2282993); details: HepG2 Attagene cis-factorial Oct reporter, mRNA; actives raise or lower the signal
# Procedure, shortened: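 HepG2, transient MRTU transfection, cis promoter elements; 24 h dosing; RT-PCR/CE fluorescence read-out of reporter mRNA; fit both directions vs DMSO.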
# [4] = target: human Peroxisome Proliferator-activated Receptor alpha (PPARa), PPARA (gene 5465) (UniProt Q07869); assay: ATG_PPARa_TRANS: Attagene TRANS-FACTORIAL HepG2 Assay for human Peroxisome Proliferator-activated Receptor alpha (PPARa) (AID 2283001; active = hit-call score of the fitted dose curve at least 0.9, where 1 is the maximum;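 for AC50: potency for gain of reporter signal over DMSO so agonist or activator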)
# Chain of human Peroxisome Proliferator-activated Receptor alpha (PPARa), PPARA (gene 5465) (Q07869 whole entry, looked up, the tested form may be a part): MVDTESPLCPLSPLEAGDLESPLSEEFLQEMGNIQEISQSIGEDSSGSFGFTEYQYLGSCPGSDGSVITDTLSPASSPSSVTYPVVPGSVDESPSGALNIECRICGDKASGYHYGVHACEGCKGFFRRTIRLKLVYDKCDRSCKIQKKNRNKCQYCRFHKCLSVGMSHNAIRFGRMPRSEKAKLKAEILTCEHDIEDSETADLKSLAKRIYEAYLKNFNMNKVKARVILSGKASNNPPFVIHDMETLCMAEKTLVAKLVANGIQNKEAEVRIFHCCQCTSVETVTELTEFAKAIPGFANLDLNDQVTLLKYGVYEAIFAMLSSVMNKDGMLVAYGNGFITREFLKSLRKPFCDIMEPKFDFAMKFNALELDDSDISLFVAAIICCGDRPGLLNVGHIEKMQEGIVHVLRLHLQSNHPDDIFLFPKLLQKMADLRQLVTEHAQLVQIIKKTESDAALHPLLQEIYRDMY
# Procedure, shortened: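 Reporter transcripts quantified by RT-PCR plus capillary electrophoresis after 24 h treatment, fitted upward relative to DMSO. Cells: human HepG2 transiently carrying multiple GAL4-UAS reporter units driven by NR-Gal4 chimeras.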
# [5] = target: human Peroxisome Proliferator-activated Receptor delta (PPARd), PPARD (gene 5467) (UniProt Q03181); assay: ATG_PPARd_TRANS: Attagene TRANS-FACTORIAL HepG2 Assay for human Peroxisome Proliferator-activated Receptor delta (PPARd) (AID 2283002; active = hit-call score of the fitted dose curve at least 0.9, where 1 is the maximum)
# Chain of human Peroxisome Proliferator-activated Receptor delta (PPARd), PPARD (gene 5467) (Q03181 whole entry, looked up): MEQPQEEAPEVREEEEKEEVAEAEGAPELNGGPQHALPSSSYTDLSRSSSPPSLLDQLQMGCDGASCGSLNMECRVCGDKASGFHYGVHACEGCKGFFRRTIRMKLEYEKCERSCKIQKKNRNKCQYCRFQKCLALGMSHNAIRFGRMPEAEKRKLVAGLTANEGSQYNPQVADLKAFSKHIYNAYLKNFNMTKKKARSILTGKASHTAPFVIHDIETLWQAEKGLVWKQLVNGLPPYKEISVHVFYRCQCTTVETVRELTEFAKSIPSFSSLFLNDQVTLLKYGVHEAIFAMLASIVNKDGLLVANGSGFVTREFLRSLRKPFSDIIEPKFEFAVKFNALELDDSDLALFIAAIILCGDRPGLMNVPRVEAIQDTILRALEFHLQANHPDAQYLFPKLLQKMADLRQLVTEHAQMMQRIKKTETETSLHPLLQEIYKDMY
# Procedure, shortened: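 Cell-based TRANS reporter: HepG2, transient MRTU transfection, 24 h exposure. Readout = reporter mRNA (RT-PCR/CE, 6-FAM). Gain-of-signal fit vs DMSO control.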
# [6] = target: Peroxisome proliferator-activated receptor gamma (Homo sapiens) (UniProt P37231); assay: ATG_PPARg_TRANS: Attagene TRANS-FACTORIAL HepG2 Assay for human Peroxisome Proliferator-activated Receptor-gamma (PPARg) (AID 2283007; active = hit-call score of the fitted dose curve at least 0.9, where 1 is the maximum)
# Chain of Peroxisome proliferator-activated receptor gamma (Homo sapiens) (P37231 whole entry, looked up, the tested form may be a part): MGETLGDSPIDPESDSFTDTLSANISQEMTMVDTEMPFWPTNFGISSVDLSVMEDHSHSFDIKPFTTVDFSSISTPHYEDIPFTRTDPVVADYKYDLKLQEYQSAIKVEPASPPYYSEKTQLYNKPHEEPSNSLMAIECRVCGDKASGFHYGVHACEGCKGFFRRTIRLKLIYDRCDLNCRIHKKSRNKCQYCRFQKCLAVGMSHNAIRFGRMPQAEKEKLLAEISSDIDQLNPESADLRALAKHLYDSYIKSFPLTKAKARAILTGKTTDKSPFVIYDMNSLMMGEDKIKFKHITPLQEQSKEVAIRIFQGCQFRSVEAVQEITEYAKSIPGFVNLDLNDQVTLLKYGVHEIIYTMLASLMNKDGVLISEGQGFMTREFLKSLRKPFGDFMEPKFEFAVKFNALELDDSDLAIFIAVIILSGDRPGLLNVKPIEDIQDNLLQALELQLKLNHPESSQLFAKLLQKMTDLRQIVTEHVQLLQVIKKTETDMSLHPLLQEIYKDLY
# Procedure, shortened: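 Endpoint reflects upward reporter mRNA change versus DMSO controls. Setup: transiently transfected HepG2, GAL4-UAS reporters driven by chimeric NR-Gal4, 24 h incubation, RT-PCR with capillary electrophoresis read-out.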
# [7] = target: Nuclear receptor subfamily 1 group I member 2 (Homo sapiens) (UniProt O75469); assay: ATG_PXR_TRANS: Attagene TRANS-FACTORIAL HepG2 Assay for human Pregnane X Receptor (PXR) (AID 2283008; active = hit-call score of the fitted dose curve at least 0.9, where 1 is the maximum)
# Chain of Nuclear receptor subfamily 1 group I member 2 (Homo sapiens) (O75469 whole entry, looked up, the tested form may be a part): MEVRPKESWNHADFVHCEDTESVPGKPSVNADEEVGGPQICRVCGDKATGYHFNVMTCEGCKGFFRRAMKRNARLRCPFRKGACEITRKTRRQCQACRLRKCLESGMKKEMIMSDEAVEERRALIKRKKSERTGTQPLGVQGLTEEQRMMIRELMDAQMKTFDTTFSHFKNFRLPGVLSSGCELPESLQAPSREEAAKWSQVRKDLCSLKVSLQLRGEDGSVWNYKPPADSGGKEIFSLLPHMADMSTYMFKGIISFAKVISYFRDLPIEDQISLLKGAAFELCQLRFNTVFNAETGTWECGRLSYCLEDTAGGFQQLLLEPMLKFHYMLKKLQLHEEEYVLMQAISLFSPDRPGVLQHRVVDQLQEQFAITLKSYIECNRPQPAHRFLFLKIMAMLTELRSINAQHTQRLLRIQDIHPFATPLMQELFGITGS
# Procedure, shortened: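 Trans-factorial format: exogenous NR-Gal4 fusion activity, not endogenous factor, in transfected human HepG2 liver cells. After 24 h dosing, RNA isolated, reverse-transcribed, amplified and resolved by capillary electrophoresis; induction scored versus DMSO.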
# [8] = target: Cellular tumor antigen p53 (Homo sapiens) (UniProt P04637); assay: ATG_p53_CIS: Attagene CIS-FACTORIAL HepG2 Assay for human p53 Transcription Factor (AID 2282994); details: HepG2 p53 cis-element reporter, Attagene mRNA; actives raise or lower the signal
# Chain of Cellular tumor antigen p53 (Homo sapiens) (P04637 whole entry, looked up): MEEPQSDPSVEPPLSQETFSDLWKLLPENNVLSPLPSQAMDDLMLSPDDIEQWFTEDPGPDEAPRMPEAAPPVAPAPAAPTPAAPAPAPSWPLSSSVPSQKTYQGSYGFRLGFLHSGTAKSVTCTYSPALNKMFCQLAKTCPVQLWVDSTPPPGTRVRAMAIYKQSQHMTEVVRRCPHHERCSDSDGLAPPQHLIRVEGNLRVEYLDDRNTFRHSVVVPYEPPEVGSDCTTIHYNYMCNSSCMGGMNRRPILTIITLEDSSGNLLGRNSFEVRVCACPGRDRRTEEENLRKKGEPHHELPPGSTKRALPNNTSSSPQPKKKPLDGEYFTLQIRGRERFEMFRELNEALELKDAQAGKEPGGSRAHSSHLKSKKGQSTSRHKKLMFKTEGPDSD
# Procedure, shortened: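 Read-out: reporter mRNA by RT-PCR plus capillary electrophoresis with fluorescence detection. Human HepG2 liver cells carried transfected multi-reporter cis-element constructs, dosed 24 h. Gain or loss of signal fitted bidirectionally against DMSO control.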
# [9] = BSK_3C_TissueFactor: BioMAP Diversity Plus: 3C Assay for Tissue Factor Biomarker Activity (AID 2282997); details: BioMAP 3C HUVEC, tissue factor biomarker readout; actives raise or lower the signal
# Procedure, shortened: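 Cells used were primary human umbilical vein endothelial cells. They were dosed with chemical, and after 24 h Tissue Factor was quantified by ELISA. Curves were fitted bidirectionally with DMSO as baseline.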
# [10] = BSK_3C_VCAM1: BioMAP Diversity Plus: 3C Assay for Vascular cell adhesion molecule 1 (VCAM1) Biomarker Activity (AID 2282999); details: BioMAP 3C HUVEC, VCAM1 ELISA, cytokine-stimulated; actives raise or lower the signal
# Procedure, shortened: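 Activity fitted in both directions relative to DMSO, with ELISA measurement of the surface marker on primary HUVEC (3C) at 24 h post-treatment; parallel SRB staining (0.1% SRB, TCA-fixed, 560 nm) flagged overt cytotoxicity.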
# [11] = BSK_4H_Eotaxin3: BioMAP Diversity Plus: 4H Assay for Eotaxin 3 Biomarker Activity (AID 2283000); details: primary human endothelial cells (HUVEC); actives raise or lower the signal;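 note: CCL26 protein level quantified by ELISA in parallel with SRB cytotoxicity check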
# Procedure, shortened: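 Endothelial primary cells (human umbilical vein) exposed to compound for 24 h. ELISA detection of Eotaxin-3.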
# [12] = target: human Retinoic Acid Receptor beta (RARb), RARB (gene 5915) (UniProt P10826); assay: ATG_RARb_TRANS: Attagene TRANS-FACTORIAL HepG2 Assay for human Retinoic Acid Receptor beta (AID 2283004; active = hit-call score of the fitted dose curve at least 0.9, where 1 is the maximum)
# Chain of human Retinoic Acid Receptor beta (RARb), RARB (gene 5915) (P10826 whole entry, looked up, the tested form may be a part): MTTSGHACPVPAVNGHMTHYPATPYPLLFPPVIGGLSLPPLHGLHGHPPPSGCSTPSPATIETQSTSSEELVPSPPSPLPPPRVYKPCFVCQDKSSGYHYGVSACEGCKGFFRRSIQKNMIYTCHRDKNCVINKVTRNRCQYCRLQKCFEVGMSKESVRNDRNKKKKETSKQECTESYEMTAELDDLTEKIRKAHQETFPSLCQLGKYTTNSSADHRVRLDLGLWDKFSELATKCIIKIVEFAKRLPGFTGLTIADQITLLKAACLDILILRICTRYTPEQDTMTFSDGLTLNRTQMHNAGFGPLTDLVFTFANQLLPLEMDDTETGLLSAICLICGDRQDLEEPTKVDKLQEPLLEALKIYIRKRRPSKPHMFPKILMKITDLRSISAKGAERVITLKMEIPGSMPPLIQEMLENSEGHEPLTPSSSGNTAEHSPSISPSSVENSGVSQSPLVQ
# Procedure, shortened: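 HepG2, transient MRTU transfection, NR–Gal4 chimera, 24 h treatment; RT-PCR plus CE fluorescence detection of reporter mRNA; gain of signal vs DMSO.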
# [13] = target: Retinoic acid receptor alpha (Homo sapiens) (UniProt P10276); assay: ATG_RARa_TRANS: Attagene TRANS-FACTORIAL HepG2 Assay for human Retinoic Acid Receptor alpha (RARa) (AID 2283005; active = hit-call score of the fitted dose curve at least 0.9, where 1 is the maximum)
# Chain of Retinoic acid receptor alpha (Homo sapiens) (P10276 whole entry, looked up, the tested form may be a part): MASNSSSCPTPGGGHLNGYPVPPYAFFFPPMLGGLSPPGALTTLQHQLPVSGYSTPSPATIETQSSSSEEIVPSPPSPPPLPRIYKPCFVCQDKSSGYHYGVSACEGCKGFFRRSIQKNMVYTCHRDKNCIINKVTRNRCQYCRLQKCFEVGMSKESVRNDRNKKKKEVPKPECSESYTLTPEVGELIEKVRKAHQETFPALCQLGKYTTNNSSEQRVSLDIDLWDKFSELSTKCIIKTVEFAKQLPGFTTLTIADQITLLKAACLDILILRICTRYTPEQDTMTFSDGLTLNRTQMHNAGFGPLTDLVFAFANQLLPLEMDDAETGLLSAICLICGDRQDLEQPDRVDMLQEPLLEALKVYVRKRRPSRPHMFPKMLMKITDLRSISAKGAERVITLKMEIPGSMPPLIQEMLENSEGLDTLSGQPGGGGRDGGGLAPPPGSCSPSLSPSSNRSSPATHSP
# Procedure, shortened: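 Reporter transcripts, measured by RT-PCR with fluorescent labeling and capillary electrophoresis after 24 h dosing, reflect activity of an exogenous human RARa–GAL4 fusion in transiently transfected HepG2. Fitted for increase relative to DMSO.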
# [14] = BSK_3C_Proliferation: Cell Proliferation Assessment in the BioMAP Diversity Plus: 3C Assay (AID 2283006); details: primary human endothelial cells (HUVEC)
# Procedure, shortened: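 Proliferation as total protein: sulforhodamine B (0.1%) stain of TCA-fixed subconfluent human umbilical vein endothelial cells, absorbance 560 nm, 48 h after dosing. Activity fitted in both directions against DMSO baseline.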
# [15] = target: human RAR-related Orphan Receptor gamma (RORg), RORC (gene 6097) (UniProt P51449); assay: ATG_RORg_TRANS: Attagene TRANS-FACTORIAL HepG2 Assay for human RAR-related Orphan Receptor gamma (RORg) (AID 2283011; active = hit-call score of the fitted dose curve at least 0.9, where 1 is the maximum)
# Procedure, shortened: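 Activity is scored as increase in GAL4-UAS reporter mRNA over DMSO, detected by fluorescent RT-PCR and capillary electrophoresis in HepG2 cells transiently expressing a RORg-Gal4 chimera, 24 h after dosing.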
# [16] = target: Retinoic acid receptor RXR-alpha (Homo sapiens) (UniProt P19793); assay: ATG_RXRa_TRANS: Attagene TRANS-FACTORIAL HepG2 Assay for human Retinoid X Receptor alpha (RXRa) (AID 2283012; active = hit-call score of the fitted dose curve at least 0.9, where 1 is the maximum)
# Chain of Retinoic acid receptor RXR-alpha (Homo sapiens) (P19793 whole entry, looked up, the tested form may be a part): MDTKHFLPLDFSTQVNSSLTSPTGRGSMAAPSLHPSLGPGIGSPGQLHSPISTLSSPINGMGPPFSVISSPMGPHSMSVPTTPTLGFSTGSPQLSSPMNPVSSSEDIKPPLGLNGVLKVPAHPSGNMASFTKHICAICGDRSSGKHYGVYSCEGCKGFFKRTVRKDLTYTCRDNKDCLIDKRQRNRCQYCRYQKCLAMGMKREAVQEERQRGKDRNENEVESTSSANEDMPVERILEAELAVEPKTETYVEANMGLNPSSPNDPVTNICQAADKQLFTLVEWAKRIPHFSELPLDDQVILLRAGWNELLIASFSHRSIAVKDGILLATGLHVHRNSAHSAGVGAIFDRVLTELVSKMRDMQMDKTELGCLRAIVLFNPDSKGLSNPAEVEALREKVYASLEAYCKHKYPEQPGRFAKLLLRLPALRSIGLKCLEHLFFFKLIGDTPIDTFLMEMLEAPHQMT
# Procedure, shortened: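 TRANS format reporting activity of exogenous RXRa-Gal4 chimera in transiently transfected HepG2, 24 h exposure. Reporter transcripts quantified by RT-PCR with capillary electrophoresis, with gain of signal scored relative to DMSO.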
# [17] = target: human Retinoic Acid Receptor gamma (RARg), RARG (gene 5916) (UniProt P13631); assay: ATG_RARg_TRANS: Attagene TRANS-FACTORIAL HepG2 Assay for human Retinoic Acid Receptor gamma (RARg) (AID 2283009; active = hit-call score of the fitted dose curve at least 0.9, where 1 is the maximum)
# Chain of human Retinoic Acid Receptor gamma (RARg), RARG (gene 5916) (P13631 whole entry, looked up, the tested form may be a part): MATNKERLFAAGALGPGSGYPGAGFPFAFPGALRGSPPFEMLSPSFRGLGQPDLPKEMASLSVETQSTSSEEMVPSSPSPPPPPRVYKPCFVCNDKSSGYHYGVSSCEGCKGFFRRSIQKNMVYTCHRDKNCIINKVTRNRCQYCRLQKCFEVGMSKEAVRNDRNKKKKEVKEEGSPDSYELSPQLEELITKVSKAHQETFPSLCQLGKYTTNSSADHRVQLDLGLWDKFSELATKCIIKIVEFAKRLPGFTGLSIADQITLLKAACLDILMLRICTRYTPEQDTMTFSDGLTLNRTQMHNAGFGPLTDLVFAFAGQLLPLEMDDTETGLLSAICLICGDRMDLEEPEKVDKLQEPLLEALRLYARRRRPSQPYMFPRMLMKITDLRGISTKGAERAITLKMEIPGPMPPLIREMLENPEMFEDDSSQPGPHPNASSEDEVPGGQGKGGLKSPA
# Procedure, shortened: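 Transactivation of exogenous RARg-Gal4 fusion measured as reporter transcript induction after 24 h in transfected HepG2 cells. RNA reverse-transcribed, amplified, fluorescently labeled and resolved by capillary electrophoresis; increase relative to DMSO.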
# [18] = target: human RAR-related Orphan Receptor beta (RORb), RORB (gene 6096) (UniProt Q92753); assay: ATG_RORb_TRANS: Attagene TRANS-FACTORIAL HepG2 Assay for human RAR-related Orphan Receptor beta (RORb) (AID 2283010; active = hit-call score of the fitted dose curve at least 0.9, where 1 is the maximum)
# Chain of human RAR-related Orphan Receptor beta (RORb), RORB (gene 6096) (Q92753 whole entry, looked up, the tested form may be a part): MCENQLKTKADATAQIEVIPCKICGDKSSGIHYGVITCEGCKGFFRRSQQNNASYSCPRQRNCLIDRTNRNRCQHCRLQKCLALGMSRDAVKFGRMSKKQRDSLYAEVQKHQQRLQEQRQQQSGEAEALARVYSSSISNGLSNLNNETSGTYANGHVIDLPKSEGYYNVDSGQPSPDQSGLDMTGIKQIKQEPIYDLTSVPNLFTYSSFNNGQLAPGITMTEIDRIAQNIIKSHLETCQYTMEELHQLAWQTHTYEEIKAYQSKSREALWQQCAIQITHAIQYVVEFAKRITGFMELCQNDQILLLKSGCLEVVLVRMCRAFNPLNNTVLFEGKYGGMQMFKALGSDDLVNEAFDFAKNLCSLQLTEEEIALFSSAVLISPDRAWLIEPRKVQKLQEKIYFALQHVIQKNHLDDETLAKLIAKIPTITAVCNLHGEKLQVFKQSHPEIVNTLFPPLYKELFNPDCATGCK
# Procedure, shortened: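 Read-out is reporter mRNA induction, quantified by RT-PCR with fluorescent capillary electrophoresis, 24 h post-dose in transiently transfected HepG2 expressing exogenous NR-Gal4 chimera. Activity fitted upward versus DMSO.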
# [19] = BSK_3C_uPAR: BioMAP Diversity Plus: 3C Assay for Urokinase-type plasminogen activator receptor (uPAR) Biomarker Activity (AID 2282998); details: BioMAP 3C HUVEC, uPAR biomarker ELISA; actives raise or lower the signal
# Procedure, shortened: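 A multiplexed primary-cell system built on human umbilical vein endothelium was used, with chemical present for 24 h before reading. Cell-surface uPAR was detected by ELISA; signal change in either direction counted against DMSO.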
# [20] = read-out: Intercellular Adhesion Molecule 1 (ICAM1), ICAM1 (gene 3383); assay: BSK_3C_ICAM1: BioMAP Diversity Plus: 3C Assay for Intercellular Adhesion Molecule 1 (ICAM1) Biomarker Activity (AID 2283003); details: primary human endothelial cells (HUVEC); actives raise or lower the signal
# Procedure, shortened: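 ELISA readout of ICAM1 in human umbilical vein endothelial cells in the 3C system, taken 24 h post-dose. Gain or loss of signal versus DMSO was fitted in both directions, with SRB total-protein staining run in parallel.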
compound,measurement,setting,value
C=C(c1ccc(C(=O)O)cc1)c1cc2c(cc1C)C(C)(C)CCC2(C)C,AC50,[1],11.1 µM (active)
same,outcome,[1],inactive
same,outcome,[2],inactive
same,AC50,[3],11.1 µM (active)
same,outcome,[3],inactive
same,AC50,[4],33.6 µM (active)
same,outcome,[5],inactive
same,AC50,[6],11.1 µM (active) and 14.2 µM (active)
same,outcome,[7],inactive
C[C@]12CC[C@@H]3c4ccc(O)cc4CC[C@H]3[C@@H]1C[C@@H](O)[C@@H]2O,outcome,[1],inactive
same,outcome,[2],inactive
same,outcome,[3],inactive
same,outcome,[8],inactive
same,outcome,[9],inactive
same,outcome,[10],inactive
same,outcome,[11],inactive
same,outcome,[4],inactive
same,outcome,[5],inactive
same,outcome,[12],inactive
same,outcome,[13],inactive
same,outcome,[14],inactive
same,outcome,[6],inactive
same,outcome,[15],inactive
same,outcome,[16],inactive
c1cnc2c(c1)ccc1cccnc12,AC50,[1],100 µM (active)
same,outcome,[1],inactive
same,AC50,[2],3.04 µM (active)
same,outcome,[2],inactive
same,AC50,[8],6.68 µM (active) and 6 µM (active)
same,AC50,[4],28.6 µM (active)
same,outcome,[4],inactive
same,outcome,[5],inactive
same,outcome,[12],inactive
same,outcome,[13],inactive
same,outcome,[6],inactive
same,AC50,[7],26.4 µM (active)
same,outcome,[7],inactive
same,outcome,[17],inactive
same,outcome,[18],inactive
same,outcome,[16],inactive
O=C1c2ccccc2C(=O)c2c(O)c(O)cc(O)c21,AC50,[1],32.4 µM (active)
same,AC50,[2],5.36 µM (active)
same,outcome,[3],inactive
same,outcome,[8],inactive
same,outcome,[4],inactive
same,outcome,[5],inactive
same,outcome,[12],inactive
same,outcome,[13],inactive
same,AC50,[6],31.9 µM (active)
same,AC50,[7],31.5 µM (active)
same,outcome,[17],inactive
same,outcome,[18],inactive
C=CC(=O)OCCC(F)(F)C(F)(F)C(F)(F)C(F)(F)C(F)(F)C(F)(F)C(F)(F)C(F)(F)F,outcome,[1],inactive
same,AC50,[2],22.1 µM (active)
same,outcome,[3],inactive
same,outcome,[8],inactive
same,outcome,[9],inactive
same,outcome,[10],inactive
same,outcome,[11],inactive
same,outcome,[4],inactive
same,outcome,[5],inactive
same,outcome,[14],inactive
same,outcome,[6],inactive
same,outcome,[7],inactive
same,outcome,[18],inactive
same,outcome,[16],inactive
CCC(C)c1ccccc1O (stereo not drawn),outcome,[1],inactive
same,AC50,[2],74.7 µM (active)
same,outcome,[2],inactive
same,outcome,[9],inactive
same,outcome,[19],inactive
same,outcome,[10],inactive
same,outcome,[11],inactive
same,outcome,[4],inactive
same,outcome,[14],inactive
same,outcome,[6],inactive
same,outcome,[18],inactive
same,outcome,[16],inactive
C=CC(=C)CC/C=C(\C)CCC=C(C)C,outcome,[1],inactive
same,AC50,[2],19 µM (active)
same,outcome,[3],inactive
same,outcome,[8],inactive
same,outcome,[9],inactive
same,outcome,[19],inactive
same,outcome,[10],inactive
same,outcome,[11],inactive
same,outcome,[5],inactive
same,outcome,[20],inactive
same,outcome,[12],inactive
same,outcome,[13],inactive
same,outcome,[14],inactive
same,outcome,[18],inactive
O=C(O)CCC(F)(F)C(F)(F)C(F)(F)C(F)(F)C(F)(F)F,outcome,[1],inactive
same,outcome,[2],inactive
same,outcome,[3],inactive
same,outcome,[8],inactive
same,outcome,[9],inactive
same,outcome,[10],inactive
same,outcome,[11],inactive
same,outcome,[4],inactive
same,outcome,[5],inactive
same,outcome,[20],inactive
same,outcome,[14],inactive
same,AC50,[6],82.5 µM (active)
same,outcome,[6],inactive
same,outcome,[7],inactive
same,outcome,[18],inactive
same,outcome,[16],inactive
